# About 1,300 (0.36%) of roughly 360,000 compounds were called active. Rule as the data show it: active = inhibition above about 19%; inactive = the rest. The sample as a whole holds a higher share of actives than the screen did.
# System: T-cell receptor (TCR)
# Assay: small molecules blocking TCR binding to CD3 – biochemical, fluorescence, TAMRA-labeled TCR probe, primary screen (AID 651800);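 also: recombinant mutant TCR 2C K166C tagged with TAMRA read by polarization; 0% = receptor in buffer alone and 100% = receptor with positive control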
# Settings: at 9.4 µM, stronger effect = higher value
row,SMILES,inhibition
1,CC/C(=N\NC(=O)c1ccccc1O)c1c(O)n(Cc2ccccc2)c(=O)[nH]c1=O,28.9% (active)
2,Cc1ccc(N(C)C(=O)Oc2cccc3ccc(C)nc23)cc1,1.25% (inactive)
3,CCCCn1c(O)c(C(CC)=NCc2ccco2)c(=O)[nH]c1=O,-3.64% (inactive)
4,CCCCCCN=C(CC)c1c(O)n(CCCC)c(=O)[nH]c1=O,0.66% (inactive)
5,COc1ccc(NC(=O)c2cn(CCC#N)nc2-c2ccc([N+](=O)[O-])cc2)cc1,6.55% (inactive)
